In PubChem BioAssay (NCATS) one finds outcome and Potency data, which are given here for 34 compounds.

Values joined by “and” are separate entries in the source; they are usually repeats but may differ in a detail not shown here. Equal values may be shown once. Inconclusive results are not listed. Active and inactive are the calls of the source. Unless noted, the call rests on the fitted dose curve; in most records, active means well fitted curve in the direction sought with a large enough effect; inconclusive means small, poorly fitted or top-dose-only effect, or another doubt; inactive means no such curve, though single readings can be large; an effect the other way counts as inactive or inconclusive.

Assay [1] can be described thus: Cell Viability - Mesenchymal (AID 546).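 Further: cells exposed to compound for 40 hours before reading.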 Summed up: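 In this qHTS cytotoxicity format, glomerulus-derived human mesenchymal kidney cells received compound for 40 hr, then luciferase-based ATP quantitation. Concentration-response data were fitted with the Hill equation.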
Assay [2] is described as follows: Cellular Toxicity (caspase-3) HepG2 (AID 654).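 Further: cells exposed to compound for 16 hours before reading.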 Summed up: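 Caspase 3/7 activation in HepG2 is measured as rising luminescence after a 16 hr treatment at 37 °C. Values are scaled between DMSO basal and 100 uM tamoxifen, and AC50 is fitted with the Hill equation.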
Assay [3] in a line: Cellular Toxicity (caspase-3) Jurkat (AID 655).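 Further: cells exposed to compound for 16 h at 37 °C before reading.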 The procedure, abridged: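 5000 Jurkat cells/well; compound 16 hr, 37 °C; Caspase-Glo 3/7 added, 20 min RT; luminescence read. Norm: DMSO = 0%, tamoxifen 100 uM = 100%. AC50, Hill model.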
Assay [4] in a line: Cellular Toxicity (caspase-3) HUV-EC-C (AID 656). The procedure, abridged:
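qHTS; HUV-EC-C, 1000 cells/well; 5 hr settle, 16 hr cmpd, 37°C; Caspase-Glo 3/7, 20 min RT; luminescence. Norm: DMSO = 0%, tamoxifen 100 uM = 100%. Hill-fit AC50.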

A short description of assay [5]: Cellular Toxicity (caspase-3) SHSY5Y (AID 657).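 Further: cells exposed to compound for 16 hours at 37 °C.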 Summed up: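 qHTS, SH-SY5Y, 1500 cells/well, 5 h pre-incubation 37 °C; compound 16 h 37 °C; Caspase-Glo 3/7 1 h RT; luminescence. Norm.: DMSO = 0, 10 uM staurosporine = 100%. Hill fit → AC50.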
A short description of assay [6]: Cellular Toxicity (caspase-3) BJ (AID 658). Summed up:
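Plated BJ cells (1000/well) rested 5 hr, received compound for 16 hr at 37 °C, then Caspase-Glo 3/7 reagent for 1 hr at room temperature before luminescence reading.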

The nature of assay [7]: Cellular Toxicity (caspase-3) MRC-5 (AID 659). The procedure, abridged: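 Apoptosis readout in MRC-5 cells: luciferase light generated after caspase 3/7 cleaves a peptide-aminoluciferin substrate, measured post 16 hr compound incubation at 37 °C.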
Assay [8] can be described thus: Cellular Toxicity (caspase-3) Mesangial (AID 660).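 Further: combined caspase 3 and 7 activity read by Caspase-Glo luminescence; cells exposed to compound for 16 h before the caspase read.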 The procedure, abridged: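 Seed cells derived from normal human renal glomeruli, incubate 5 h, add compounds across concentrations and incubate 16 h at 37 °C. Caspase 3/7 activation is then quantified by luciferase light, with AC50 derived by Hill modeling.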
A short description of assay [9]: Cellular Toxicity (caspase-3) SK-N-SH (AID 661). The procedure, abridged:
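Cells were seeded and incubated 5 hr at 37 °C, dosed with compound over a concentration range for 16 hr, then given Caspase-Glo 3/7 reagent for 1 hr at room temperature before luminescence reading.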

Assay [10] in a line: Cellular Toxicity (caspase-3) H-4-II-E (AID 663).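 Further: cells exposed to compound for 16 hr before readout.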 The procedure, abridged: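 Caspase 3/7 activation measured in H-4-II-E cells in complete culture medium after 16 hr treatment at 37 °C, using luciferase-coupled substrate readout; AC50 values come from Hill-equation fits of normalized concentration-response data.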
A short description of assay [11]: Cellular Toxicity (caspase-3) Hek293 (AID 664).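 Further: cells exposed to compound for 16 h at 37 °C before readout.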 Summed up:
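qHTS, HEK293 (human embryonic kidney), 16 h cpd exposure in complete medium. Caspase-3/7 activation = luminescence increase; normalized to DMSO/100 uM tamoxifen; Hill-fit AC50.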

The nature of assay [12]: Cellular Toxicity (caspase-3) N2a (AID 665).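 Further: compound exposure lasted 16 h at 37 °C before readout.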 Summed up: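 Caspase-3/7 activation, measured as increased luminescence from aminoluciferin release, is quantified in mouse N2a cells exposed to compounds for 16 h. Values are normalized to DMSO and 10 uM staurosporine, with AC50 derived by Hill modelling.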
The nature of assay [13]: Cellular Toxicity (caspase-3) NIH 3T3 (AID 666).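 Further: caspase signal read after 16 h compound exposure.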 Summed up:
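Cells were plated at 1000 per well and incubated 5 hr at 37°C, then compound was added for 16 hr. Caspase-Glo 3/7 reagent followed for 20 min at room temperature before luminescence was read.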

Assay [14] in a line: Cellular Toxicity (caspase-3) Renal Proximal Tubule (AID 667).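 Further: cells exposed to compound for 16 hours at 37 °C before detection.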 Summed up:
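AC50 derived by standard Hill fit of concentration-response data, normalized between DMSO basal and 10 uM staurosporine as 100% stimulation. Cells: primary rat kidney proximal tubule, 16 h treatment at 37 °C.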

Assay [15] concerns the target Cytochrome P450 2C9 (Homo sapiens) (UniProt P11712). Nature of the assay: qHTS Assay for Inhibitors and Substrates of Cytochrome P450 2C9 (AID 883). Further: nearly all actives have a fitted effect of over 60% in size. The procedure, abridged: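 Human CYP2C9 (10nM) hydroxylated Luciferin-H (100uM, at its KM) to luciferin in 25mM KPO4. Compound was preincubated 10 min at 37C, then NADPH regeneration started a 60 min reaction at 37C. Luminescence was read after detection reagent, normalized to 57uM sulphaphenazole.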
A general note: In qHTS, concentration-response curves come from the screen itself.

Assay [16] concerns the target Cytochrome P450 3A4 (Homo sapiens) (UniProt P08684). Nature of the assay: qHTS Assay for Inhibitors and Substrates of Cytochrome P450 3A4 (AID 884). Further: nearly all actives have a fitted effect of over 50% in size. Further: potency means the concentration at half of the fitted maximal effect. The procedure, abridged: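 Luminescent readout of luciferin produced by CYP3A4 (20 nM) dealkylation of Luciferin-PPXE, 25 uM (its KM). NADPH-driven reaction ran 60 min at RT after 10 min compound preincubation; data scaled to 57 uM ketoconazole as 100% inhibition.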

Assay [17] concerns the target Cytochrome P450 2D6 (Homo sapiens) (UniProt P10635). The experiment in a line: qHTS Assay for Inhibitors and Substrates of Cytochrome P450 2D6 (AID 891). Further: nearly all actives have a fitted effect of over 60% in size. Further: potency means the concentration at half of the fitted maximal effect. The procedure, abridged:
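Luminescent read-out of luciferin formed by 5 nM human CYP2D6 demethylating 30 uM Luciferin-ME EGE (Km level) over 60 min at room temperature after NADPH regeneration addition. Data normalized to full inhibition by 1.43 uM quinidine.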

In assay [18] the target is Cytochrome P450 3A4 (Homo sapiens) (UniProt P08684). The experiment in a line: qHTS Assay for Activators of Cytochrome P450 3A4 (AID 885). Further: nearly all actives have a fitted effect of over 65% in size. Further: potency means the concentration at half of the fitted maximal effect. Summed up: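 Luminescent readout of luciferin formed from 25 uM Luciferin-PPXE (KM level) by 20 nM CYP3A4 in 200 mM KPO4, with 60 min NADPH-driven reaction at room temperature after 10 min compound exposure. Ketoconazole (57 uM) defined 100% inhibition.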

In assay [19] the target is 3',5'-cyclic-AMP phosphodiesterase 4B (Homo sapiens) (UniProt Q07343). Nature of the assay: qHTS Assay for Inhibitors of PDE-IV (AID 607; active means well fitted activation curve with a large enough effect in the main read-out, with a control signal flat, not every such curve was filed as active). Summed up: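 Cell-based read-out of cAMP via a modified cyclic nucleotide-gated channel and membrane potential dye (535/590 nm) in HEK293 cells expressing PDE4 endogenously. Compounds tested up to 22.9 uM final; 100 uM RO 20-1724 reference.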

Assay [20] concerns the target Guanine nucleotide-binding protein G(i) subunit alpha-1 (Homo sapiens) (UniProt P63096). Nature of the assay: qHTS Assay for Inhibitors of RGS12 GoLoco Motif Activity (Green Fluorophore) (AID 879). Further: potency means the concentration at half of the fitted maximal effect. Summed up: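 A drop in FITC polarization marked displacement of the FITC-tagged RGS12 GoLoco peptide (10 nM) from Gαi1 (50 nM). Compounds were incubated 10 min at room temperature in Tris pH 7.5 buffer containing 150 mM NaCl, 0.1 mM GDP and 0.05% NP40; unlabeled peptide titration served as control.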

Chain of Cytochrome P450 2C9 (Homo sapiens) (P11712 whole entry, looked up): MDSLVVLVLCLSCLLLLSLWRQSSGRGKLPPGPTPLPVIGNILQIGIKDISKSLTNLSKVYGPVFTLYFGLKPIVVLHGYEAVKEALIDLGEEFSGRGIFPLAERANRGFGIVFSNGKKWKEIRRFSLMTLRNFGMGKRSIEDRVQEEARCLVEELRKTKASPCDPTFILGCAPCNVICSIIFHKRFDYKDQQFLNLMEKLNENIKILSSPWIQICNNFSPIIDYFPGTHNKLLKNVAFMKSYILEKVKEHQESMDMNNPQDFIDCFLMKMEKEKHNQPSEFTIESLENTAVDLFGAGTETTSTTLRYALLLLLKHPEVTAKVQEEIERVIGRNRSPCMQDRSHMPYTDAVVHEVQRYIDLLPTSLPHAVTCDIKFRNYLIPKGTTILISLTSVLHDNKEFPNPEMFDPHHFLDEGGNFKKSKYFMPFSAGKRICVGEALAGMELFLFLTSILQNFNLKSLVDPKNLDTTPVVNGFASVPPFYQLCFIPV
Chain of Cytochrome P450 2D6 (Homo sapiens) (P10635 whole entry, looked up): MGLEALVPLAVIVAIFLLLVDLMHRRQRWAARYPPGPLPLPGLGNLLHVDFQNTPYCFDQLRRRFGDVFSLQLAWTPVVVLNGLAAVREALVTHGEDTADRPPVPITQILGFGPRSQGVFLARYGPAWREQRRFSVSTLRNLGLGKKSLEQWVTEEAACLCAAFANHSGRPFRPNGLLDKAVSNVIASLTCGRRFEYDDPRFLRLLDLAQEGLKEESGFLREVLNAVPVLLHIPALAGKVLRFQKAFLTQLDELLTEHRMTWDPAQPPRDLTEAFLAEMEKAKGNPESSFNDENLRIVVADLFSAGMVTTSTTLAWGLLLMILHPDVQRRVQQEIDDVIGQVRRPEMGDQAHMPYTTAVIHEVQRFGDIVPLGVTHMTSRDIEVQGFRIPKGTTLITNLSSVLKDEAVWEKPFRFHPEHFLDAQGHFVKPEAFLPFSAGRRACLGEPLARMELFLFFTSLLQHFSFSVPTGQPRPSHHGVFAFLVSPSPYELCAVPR
Chain of Cytochrome P450 3A4 (Homo sapiens) (P08684 whole entry, looked up): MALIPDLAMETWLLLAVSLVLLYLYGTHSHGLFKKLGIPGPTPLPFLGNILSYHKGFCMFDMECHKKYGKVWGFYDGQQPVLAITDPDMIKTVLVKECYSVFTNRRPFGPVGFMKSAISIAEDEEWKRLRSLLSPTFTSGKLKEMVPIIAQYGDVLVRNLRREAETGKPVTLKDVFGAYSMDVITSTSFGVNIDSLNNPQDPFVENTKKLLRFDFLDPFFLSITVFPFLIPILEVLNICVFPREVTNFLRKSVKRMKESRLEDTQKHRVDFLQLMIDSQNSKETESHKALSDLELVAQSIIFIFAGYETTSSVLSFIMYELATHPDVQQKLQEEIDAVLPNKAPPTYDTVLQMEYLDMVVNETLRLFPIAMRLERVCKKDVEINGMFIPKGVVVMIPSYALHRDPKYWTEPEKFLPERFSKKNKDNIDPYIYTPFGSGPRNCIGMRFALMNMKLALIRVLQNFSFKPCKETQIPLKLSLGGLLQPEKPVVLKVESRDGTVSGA
Chain of Guanine nucleotide-binding protein G(i) subunit alpha-1 (Homo sapiens) (P63096 whole entry, looked up): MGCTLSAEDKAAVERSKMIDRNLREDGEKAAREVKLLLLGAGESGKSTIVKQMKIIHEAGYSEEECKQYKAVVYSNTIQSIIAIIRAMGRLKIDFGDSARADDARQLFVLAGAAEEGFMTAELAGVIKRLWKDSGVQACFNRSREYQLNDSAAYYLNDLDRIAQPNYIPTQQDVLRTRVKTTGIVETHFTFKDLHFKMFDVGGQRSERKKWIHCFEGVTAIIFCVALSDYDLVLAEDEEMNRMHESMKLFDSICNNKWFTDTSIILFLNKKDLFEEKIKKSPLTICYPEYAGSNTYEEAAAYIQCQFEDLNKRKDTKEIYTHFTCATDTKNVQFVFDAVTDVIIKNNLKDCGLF
Chain of 3',5'-cyclic-AMP phosphodiesterase 4B (Homo sapiens) (Q07343 whole entry, looked up): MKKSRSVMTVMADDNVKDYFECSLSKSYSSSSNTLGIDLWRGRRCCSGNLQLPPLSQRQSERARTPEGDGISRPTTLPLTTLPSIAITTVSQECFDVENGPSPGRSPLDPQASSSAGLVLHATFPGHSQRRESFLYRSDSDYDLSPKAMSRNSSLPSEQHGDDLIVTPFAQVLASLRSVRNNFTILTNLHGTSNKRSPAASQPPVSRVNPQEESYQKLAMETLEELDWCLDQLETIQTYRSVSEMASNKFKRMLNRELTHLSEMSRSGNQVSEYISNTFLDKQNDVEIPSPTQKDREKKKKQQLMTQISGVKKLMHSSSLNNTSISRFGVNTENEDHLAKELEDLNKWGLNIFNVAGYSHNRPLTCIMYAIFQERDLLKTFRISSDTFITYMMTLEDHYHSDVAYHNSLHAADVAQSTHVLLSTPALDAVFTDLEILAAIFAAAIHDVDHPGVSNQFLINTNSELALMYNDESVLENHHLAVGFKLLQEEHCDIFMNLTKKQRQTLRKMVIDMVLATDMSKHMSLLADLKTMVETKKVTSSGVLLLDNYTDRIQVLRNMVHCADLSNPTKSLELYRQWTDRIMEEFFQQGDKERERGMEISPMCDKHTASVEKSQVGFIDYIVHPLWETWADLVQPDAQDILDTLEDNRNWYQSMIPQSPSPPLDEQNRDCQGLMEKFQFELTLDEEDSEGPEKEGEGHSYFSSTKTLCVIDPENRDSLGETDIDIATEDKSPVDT

For the compound `CC(=O)C(C)=O`, the compound was called inactive in assay [1], in assay [2], in assay [3], in [4], in assay [5] and in assay [6]. The compound was classed as inactive in assay [7], in [8], in [9], in assay [10], in assay [11] and in assay [12]. In addition, the compound was classed as inactive in [13] and in [14]. The Potency result in assay [15], in assay [16] and in assay [17] was “inactive” in each case.

As for `NC(=O)c1ccccc1`, the compound was classed as inactive in assay [1], in [2], in [3], in [4], in assay [5] and in assay [6]. Also, the outcome in assay [7], in assay [8], in assay [9], in assay [10], in [11] and in [12] was inactive. Moreover, the compound was called inactive in assay [13] and in assay [14]. Further, the Potency entry in assay [15], in assay [18] and in assay [17] was “inactive” throughout.

With `COCc1nc2c([nH]1)c(=O)n(C)c(=O)n2CC(C)C`, the Potency entry in [19], in assay [20], in [15], in [18] and in [17] was “inactive” each time.

For the compound `C=CC[C@H](N)C(=O)O`, the Potency entry in assay [19], in assay [20] and in [16] was “inactive” throughout.

Take `COc1ccc(CCN(C)CCc2ccc(OC)c(OC)c2)cc1OC`: the Potency result in assay [19], in assay [20] and in assay [18] was “inactive” throughout.

Take `O=C(O)C1=CCCNC1`: the Potency entry in assay [19], in [20] and in assay [16] was “inactive” throughout.

As for `Oc1ccc(Cn2cc[nH]c2=S)cc1`, the Potency result in assay [19], in assay [20], in [15] and in [18] was “inactive” throughout.

On to `CCCOC(=O)c1c(-c2ccccc2)nc(CC)c(C(=O)SCC)c1CCC`, for which the Potency entry in [19], in assay [20] and in [18] was “inactive” throughout.

Turning to `S=C(S)N1CCCC1`, the Potency entry in assay [19], in assay [20] and in [18] was “inactive” throughout.

For the compound `N[C@H](C(=O)O)c1cc(O)cc(O)c1`, the Potency result in assay [19], in [20], in [15], in assay [18] and in [17] was “inactive” in each case.

For `NC(=Nc1ccccc1)NC(=O)c1nc(Cl)c(N)nc1N`, the Potency result in [19], in assay [20] and in [18] was “inactive” throughout.

On to `COc1cc2c(CCNC(C)=O)c[nH]c2cc1O`, for which the Potency entry in assay [19], in assay [20] and in assay [18] was “inactive” each time.

For the compound `NCCCCN`, the Potency entry in assay [19], in [20] and in assay [16] was “inactive” in each case.

For the compound `O=c1[nH]ccc2c(O)cccc12`, the Potency result in assay [19], in assay [20], in assay [15] and in assay [18] was “inactive” throughout.

For the compound `NCCS(=O)O`, the Potency entry in [19], in assay [20], in assay [15] and in assay [17] was “inactive” in each case.

Take `Cn1c(=O)[nH]c2ncn(C)c2c1=O`: the Potency result in assay [19], in assay [20] and in [16] was “inactive” throughout.

On to `N#C/C(=C\c1ccc(O)c(O)c1)C(=O)NCCc1ccccc1`, for which the Potency entry in [19], in assay [20] and in assay [18] was “inactive” throughout. Moreover, the Potency in [16] was 3.98 µM (active).

In the case of `CCN(CC)CCCCCCCCOC(=O)c1cc(OC)c(OC)c(OC)c1`, the Potency entry in assay [19], in [20] and in assay [18] was “inactive” throughout.

For `c1ccc(CN2CCC3(CCCc4ccccc43)CC2)cc1`, the Potency entry in assay [19], in [20] and in [16] was “inactive” each time. Besides, the Potency in [18] was 25.1 µM (active); in assay [17], 0.251 µM (active).

`CN[C@H](CC(=O)O)C(=O)O`: the Potency result in [19], in assay [20], in [15], in assay [16] and in assay [17] was “inactive” throughout.

Consider `O=C(O)C1=CC(=C(c2ccc(O)c(C(=O)O)c2)c2ccc(O)c(C(=O)O)c2)C=CC1=O`, for which the Potency entry in assay [19] and in assay [16] was “inactive” in each case. Further, the Potency in assay [20] was 15.8 µM (active).

For `O=[N+]([O-])c1cccc2c(Br)[nH]nc12`, the Potency result in [19], in assay [20], in [15] and in [18] was “inactive” throughout.

As to `CCCCCCCCCCC/C=C\C(C)(C)/C=C\CCCC(=O)O`, the Potency entry in assay [19], in assay [20] and in assay [16] was “inactive” in each case.

`Cn1cc(C(=O)OCC2CCN(CCNS(C)(=O)=O)CC2)c2ccccc21`: the Potency entry in assay [19], in [20], in assay [15] and in assay [17] was “inactive” in each case.

For `[Li+]`, the Potency result in assay [19], in [20] and in assay [18] was “inactive” in each case.

In the case of `Nc1ccc(N2C(=O)c3ccccc3C2=O)c(Cl)c1`, the Potency result in assay [19], in assay [20] and in assay [18] was “inactive” each time.

For `O=C(O)c1ccccc1Nc1ccccc1`, the Potency result in assay [19], in [20] and in assay [18] was “inactive” each time.

As for `O=C(OCCN1CCOCC1)C1(c2ccccc2)CCCCC1`, the Potency entry in assay [19], in assay [20] and in [18] was “inactive” each time. Also, the Potency in assay [16] is 3.16 µM (active) and 1.58 µM (active).

In the case of `CNCCNS(=O)(=O)c1cccc2cnccc12`, the Potency result in [19], in [20] and in assay [18] was “inactive” in each case.

As for `c1ccc2nc(C3=NCCN3)ccc2c1`, the Potency result in [19], in assay [20] and in assay [18] was “inactive” each time.

With `N#CC(C#N)=C(N)/C(C#N)=C/c1ccc(O)cc1`, the Potency entry in assay [19], in [20] and in [18] was “inactive” each time.

In the case of `CCn1c(=O)[nH]c2cc(Cl)c(Cl)cc21`, the Potency entry in assay [19], in assay [20], in [15], in [18] and in assay [17] was “inactive” each time.

Consider `Nc1ncnc2c1c(-c1ccc(Oc3ccccc3)cc1)cn2C1CCCC1`, for which the Potency result in assay [19], in assay [20] and in assay [16] was “inactive” in each case. For the same compound, the Potency in assay [18] was 3.16 µM (active).

On to `CC(=O)NNC(=O)N1Cc2ccccc2Oc2ccc(Cl)cc21`, for which the Potency result in assay [19], in [20], in assay [15] and in assay [18] was “inactive” each time. Also, in assay [17], the Potency was 6.31 µM (active).
